Measurements from PubChem BioAssay AID488896 (Broad Institute, 2010).
Screen size: about 320,000 compounds; about 3,100 (0.97%) were called active. This is one part of a sample in which actives are shown more often than they occur.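 The calls were made as follows: active = mean replicate inhibition of at least 70% and a set share of replicates each scoring 70 or more; inconclusive = meets just one of the two criteria; inactive = fails both criteria.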

The compounds below were run against Scavenger receptor class B member 1 (Mus musculus) (UniProt Q61009) (assay: inhibitors of SR-BI mediated HDL lipid uptake, primary screen, ldlA[mSR-BI] cells, fluorescence, single point (AID 488896;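 also: 0% = median of neutral control wells and 100% = median of positive control wells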)). Conditions: ldlA[mSR-BI] CHO cells, DiI-HDL uptake fluorescence, 3 h; at 12.5 µM; stronger effect = higher value.
Scavenger receptor class B member 1 (Mus musculus), sequence (Q61009 whole entry, looked up): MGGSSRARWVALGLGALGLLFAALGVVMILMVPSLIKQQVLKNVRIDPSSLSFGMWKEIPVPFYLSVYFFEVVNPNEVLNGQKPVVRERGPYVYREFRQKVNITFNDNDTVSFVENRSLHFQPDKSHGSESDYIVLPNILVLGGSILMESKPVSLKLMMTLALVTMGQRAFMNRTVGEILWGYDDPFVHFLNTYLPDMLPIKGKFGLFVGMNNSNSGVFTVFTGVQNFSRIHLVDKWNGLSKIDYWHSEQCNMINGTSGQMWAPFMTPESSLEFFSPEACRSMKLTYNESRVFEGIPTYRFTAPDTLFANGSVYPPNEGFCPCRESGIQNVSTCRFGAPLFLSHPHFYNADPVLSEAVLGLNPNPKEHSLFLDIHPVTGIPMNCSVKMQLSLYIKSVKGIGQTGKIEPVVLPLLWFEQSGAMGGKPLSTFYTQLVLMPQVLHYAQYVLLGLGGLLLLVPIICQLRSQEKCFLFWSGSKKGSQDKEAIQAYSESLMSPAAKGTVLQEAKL

Row | SMILES | inhibition
1 | CCOc1ccc(NC(=O)N2CCN(CC)CC2)cc1 | -5.71% (inactive)
2 | COc1cccc(C(=O)Nc2nnc(S(=O)(=O)N3CCCCC3)s2)c1 | -13.3% (inactive)
3 | c1ccc(C(=NNc2nc3ccccc3s2)c2ccccn2)cc1 | 40.5% (inactive)
4 | O=C(Nc1cccc(S(=O)(=O)N2CCCCC2)c1)c1ccc2c(c1)OCO2 | 8.54% (inactive)
5 | CCCN(C(=O)COC(=O)CNS(=O)(=O)c1ccc(NC(C)=O)cc1)C1CCS(=O)(=O)C1 (stereo not given) | -1.04% (inactive)
6 | O=C(CC(=O)c1cccnc1)c1ccccc1 | 1.21% (inactive)
7 | COc1cccc(/C=C2\SC(=N)N(c3ccc(F)cc3)C2=O)c1 | 80.3% (active)
8 | CCOc1cc(NC(=O)c2ccccn2)c(OCC)cc1NC(=O)c1ccc(OC)cc1 | 72.3% (active)
9 | COc1cc(C2c3cc4c(cc3C(O)C3COC(=O)C23)OCO4)cc(OC)c1OC (stereo not given) | -0.16% (inactive)
10 | Cc1ncc(CO)c(/C=N/NC(=O)c2cccc(S(=O)(=O)N3CCCC3)c2)c1O | 84.8% (active)
11 | C=CCNC(=O)c1cc(-c2ccccc2O)on1 | 44.1% (inactive)
12 | CCOc1ccc(N/C=C/C(=O)c2cc(OC)c(OC)c(OC)c2)cc1 | 78.7% (active)
13 | COc1ccc(Nc2nc(-c3cccnc3)nc3ccccc23)cn1 | 31.9% (inactive)
14 | O=S1(=O)CCOC[C@H](Cc2ccccc2)N1Cc1ccccc1Br | -16.4% (inactive)
15 | CCOc1cc(CN2CCN(C(=O)CC(C)C)CC2)ccc1OC | 1.83% (inactive)
16 | Cc1c[n+]([O-])ccc1[N+](=O)[O-] | 4.11% (inactive)
17 | CN(O)C(=S)c1ccccc1 | -24.5% (inactive)
18 | Cc1cccc(NC(=O)c2sc3nc4c(c(-c5ccco5)c3c2N)CCC4)c1 | 77.8% (active)
19 | COc1ccc(/C=C2/CCCc3ccccc3C2=O)cc1 | 12.7% (inactive)
20 | O=C(Nc1cccc(NC(=O)N2CCN(c3ccccc3)CC2)c1)N1CCN(c2ccccc2)CC1 | 86% (active)
21 | CCOC(=O)CCC(NC(=O)c1ccc(CNc2nc3cc(C(F)(F)F)ccc3nc2C(=O)OCC)cc1)C(=O)OCC (stereo not given) | 43.7% (inactive)
22 | COc1ccc(NC(=O)c2cc(-c3cc(OC)c(OC)c(OC)c3)nc3ccccc23)c(OC)c1 | 78.3% (active)
23 | Cc1nc(NC(=O)CN(C)S(=O)(=O)c2ccc(Cl)cc2)sc1C | 2.99% (inactive)
24 | O=[N+]([O-])c1ccc(C=NN=Cc2ccc([N+](=O)[O-])cc2)cc1 | 27% (inactive)
25 | Cc1ccc(C(C)C)c(OCCSc2nc3ccccc3n2CC(=O)O)c1 | -2.24% (inactive)
26 | Oc1c(CN2CCOCC2)ccc(CN2CCOCC2)c1O | 0.438% (inactive)
